Results published in the supplement of paper PMC9262897, “Low-cost anti-mycobacterial drug discovery using engineered E. coli” (Nature Communications, 2022).
Structures can show the parent of a compound that is named as a salt. ± gives the standard deviation of the averaged measurements.

Tested on: E. coli TESEC Mtb Alr
Assay: growth (OD600 after 10 h); higher = more growth (less inhibition)
Settings: compound 0.1 mM
Experimental: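 TESEC Mtb Alr E. coli, or the Alr+ wild-type control, in 384-well plates with Prestwick library compounds at 0.1 mM and 1% DMSO, across arabinose induction levels of 1E3 to 1E7 nM. Growth is read as OD600 after 10 h at 37 °C in triplicate biological replicates.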

[1] = arabinose 1000 nM, raw OD600 reference: median of DMSO wells 0.294, cell-free background 0.041
[2] = arabinose 10000 nM, raw OD600 reference: median of DMSO wells 0.264, cell-free background 0.041
[3] = arabinose 100000 nM, raw OD600 reference: median of DMSO wells 0.201, cell-free background 0.041
[4] = arabinose 1000000 nM, raw OD600 reference: median of DMSO wells 0.193, cell-free background 0.041
[5] = arabinose 10000000 nM, raw OD600 reference: median of DMSO wells 0.146, cell-free background 0.041

## COc1ccc2[nH]cc(CCNC(C)=O)c2c1 [Melatonin]
[1]
  growth: 0.29 ± 0.0068
[2]
  growth: 0.27 ± 0.005
[3]
  growth: 0.204 ± 0.029
[4]
  growth: 0.183 ± 0.0071
[5]
  growth: 0.1406 ± 0.0012

## Cc1nnc(SCC2=C(C(=O)O)N3C(=O)[C@@H](NC(=O)Cn4cnnn4)[C@H]3SC2)s1 [Cefazolin sodium salt]
[1]
  growth: 0.3162 ± 0.0031
[2]
  growth: 0.24 ± 0.0064
[3]
  growth: 0.229 ± 0.0084
[4]
  growth: 0.183 ± 0.0062
[5]
  growth: 0.145 ± 0.0033

## CC(=O)Nc1nnc(S(N)(=O)=O)s1 [Acetazolamide]
[1]
  growth: 0.293 ± 0.023
[2]
  growth: 0.253 ± 0.0037
[3]
  growth: 0.234 ± 0.0084
[4]
  growth: 0.166 ± 0.0058
[5]
  growth: 0.141 ± 0.006

## CC1=C(/C=C/C(C)=C/C=C/C(C)=C\C(=O)O)C(C)(C)CCC1 [Isotretinoin]
[1]
  growth: 0.274 ± 0.016
[2]
  growth: 0.24 ± 0.0073
[3]
  growth: 0.218 ± 0.012
[4]
  growth: 0.11 ± 0.0034
[5]
  growth: 0.15 ± 0.004

## C[C@H]1NC(=O)NC1=O [Methylhydantoin-5-(D)]
[1]
  growth: 0.323 ± 0.014
[2]
  growth: 0.268 ± 0.005
[3]
  growth: 0.2 ± 0.019
[4]
  growth: 0.186 ± 0.0032
[5]
  growth: 0.156 ± 0.0032

## Cc1ccc(Cl)c(Nc2ccccc2C(=O)O)c1Cl [Meclofenamic acid sodium salt monohydrate]
[1]
  growth: 0.0555 ± 0.0013
[2]
  growth: 0.0424 ± 0.00044
[3]
  growth: 0.0566 ± 0.00087
[4]
  growth: 0.04353 ± 0.00038
[5]
  growth: 0.0628 ± 0.001

## Nc1ccn([C@@H]2O[C@H](CO)[C@@H](O)C2(F)F)c(=O)n1 [Gemcitabine]
[1]
  growth: 0.208 ± 0.012
[2]
  growth: 0.193 ± 0.029
[3]
  growth: 0.126 ± 0.012
[4]
  growth: 0.116 ± 0.0036
[5]
  growth: 0.164 ± 0.003

## CC(C)[N+](C)(CCOC(=O)C1c2ccccc2Oc2ccccc21)C(C)C [Propantheline bromide]
[1]
  growth: 0.231 ± 0.025
[2]
  growth: 0.269 ± 0.0034
[3]
  growth: 0.155 ± 0.0034
[4]
  growth: 0.153 ± 0.0025
[5]
  growth: 0.132 ± 0.0019
